Screening results deposited in PubChem by several laboratories.
IEC-6 cytotox – IEC-6 cytotoxicity, counter-screen for KLF5 inhibitors | AID 1825 | 290,000 compounds, 0.78% hits | inhibition, % at 5 µM | luminescence viability;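 further: 0% = plate median of test compound wells and 100% = cytotoxic reference compound wells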
BaF3 tox – counter-screen for JAK2V617F inhibitors: parental Ba/F3 viability inhibitors. CellTiter-Glo ATP luminescence. inhibition, % at 5.6 µM. 220,000 compounds, 1.1% hits;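 active means inhibition above a per-campaign cutoff, the mean inhibition of all tested compounds plus 3 SD, cut at about 27% in these data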;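 further: 0% = DMSO wells and 100% = JAK Inhibitor I control wells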
APP transl inh – APP translation inhibition. 190,000 compounds, 0.82% hits. AID 1285. SH-SY5Y APP 5'UTR-luciferase reporter, luminescence. inhibition, % at 2 µM;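 active means inhibition above a set limit, derived from the sample mean plus 3 SD, cut at about 45% in these data; inconclusive means one replicate passes the limit while the other fails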
KLF5 inhibitor – inhibitors of KLF5 expression | inhibition, % at 5 µM | DLD-1 KLF5 promoter-luciferase reporter, luminescence | 290,000 compounds, 0.23% hits;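 active means inhibition above a per-plate limit of that plate's mean compound inhibition plus 3 SD, cut at about 60% in these data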;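 further: 0% = DMSO wells and 100% = LY294002 at 200 µM; higher means less KLF5 promoter-driven luciferase light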
Ba/F3 V617F tox – reduce viability of Ba/F3 cells dependent on JAK2V617F | Ba/F3 EpoR-JAK2V617F viability, ATP luminescence | inhibition, % at 5.6 µM | 220,000 compounds, 1.1% hits | AID 1446;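 active means inhibition above the campaign mean plus 3 SD over all tested compounds, cut at about 24% in these data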;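 further: cytokine-independent growth of Ba/F3 cells driven by EpoR plus mutant JAK2; 0% = DMSO-treated cells and 100% = JAK inhibitor I control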
aSyn UTR inh – MLPCN primary screen, SNCA 5' untranslated region. alpha-synuclein 5'UTR reporter, inhibitor activity. 300,000 compounds, 0.82% hits. inhibition, % (tested at 7.5 µM); in the data active means inhibition above about 60%; inconclusive means no clear call, values can overlap the other calls;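 further: H4 neuroglioblastoma cells stably carrying SNCA 5'UTR luciferase fusion; 0% = DMSO wells and 100% = positive control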
IEC-6 tox confirm – IEC-6 cytotoxicity, confirmation assay; shares compounds with IEC-6 cytotox; IEC-6 rat intestinal epithelial viability, luminescence; inhibition, % at 5 µM; 1,900 compounds, 63% hits; AID 1907;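 further: 0% = vehicle and 100% = reference cytotoxic drug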
* = called active by the depositor; ? = inconclusive; . = not tested or not shown. Rows were chosen to be rich in hits. Some 2.2% of all compounds tested hit in one or more screens of this group. Unless noted, no stated cut-off is given here; in the data, active means inhibition above about 22%; inactive means the rest.

SMILES | IEC-6 cytotox | BaF3 tox | APP transl inh | KLF5 inhibitor | Ba/F3 V617F tox | aSyn UTR inh | IEC-6 tox confirm
CS(=O)(=O)c1ncc(Cl)c(C(=O)Nc2ccc(OC(F)F)cc2)n1 | 99* | . | . | -6 | . | -49 | 29*
COc1ccc(OCC(=O)Nc2ccccc2-c2ccccc2)cc1 | 28* | 7 | 11 | 10 | 4 | 21 | 15
O=C(CN1CCN(S(=O)(=O)c2ccccc2)CC1)Nc1ccc(Cl)c([N+](=O)[O-])c1 | . | . | . | . | . | -2 | .
O=C(O)c1ccc(N/N=C/c2cc3ccccc3nc2Cl)cc1 | 22* | 1 | . | -76 | 12 | -143 | 31*
C=CCn1c(SCC(=O)c2cccs2)nc2sc(C)cc2c1=O | 66* | -1 | 2 | -6 | -4 | 25 | 44*
CC(=O)NC(c1ccc(Cl)cc1Cl)c1ccc2cccnc2c1O (centres undefined) | 49* | . | . | 59 | . | 86* | 73*
COc1ccccc1/C=C/C(=O)Nc1ccc2c(c1)OCCO2 | 25* | 12 | -134 | -218 | 3 | -145 | 19
O=c1c2oc3ccccc3c2ncn1Cc1ccccc1F | 34* | -1 | -4 | -27 | -5 | -10 | 12
COc1ccc(OC)c2sc(N(CCCN(C)C)C(=O)CCS(=O)(=O)c3ccccc3)nc12 | . | . | . | . | . | -3 | .
CCOC(=O)c1cc2c(ccn2C)n1Cc1cc(C)ccc1C | 46* | 9 | 20 | -17 | 0 | -2 | 25*
O=[N+]([O-])/C=C/c1c(OCc2ccccc2)ccc2ccccc12 | 5 | 7 | -9 | 5 | -6 | -5 | .
Cc1ccc(NS(=O)(=O)c2ccc(-c3cnc(C4CC4)o3)cc2)cc1 | 56* | . | . | 30 | . | -35 | 32*
CN(C)c1cccc(/C=C(\C#N)c2ccccc2)c1 | 77* | 76* | . | -25 | 81* | -155 | 56*
CC(C)(C)c1cn(-c2ccc(Cl)cc2)c(=S)[nH]1 | -3 | 3 | -15 | -35 | -3 | -35 | .
CN(C)c1ccc(/C=C/c2ccc3c4ccccc4ccc3[n+]2-c2ccccc2)cc1 | 65* | 89* | 83* | 45 | 101* | . | 80*
COc1cc(C(=O)Nc2ccc(C)cc2)c2ccccc2n1 | 84* | . | . | 62 | . | 82* | 65*
COc1cc(/C=N/Nc2snc(SC)c2C#N)ccc1O | 45* | 62* | 83* | 20 | 73* | -49 | 45*
O=C(/C=C/c1ccco1)Nc1ccccn1 | 28* | 56* | -73 | -112 | 63* | 12 | 58*
Cc1sc2nc(-c3ccccn3)[nH]c(=O)c2c1-c1ccccc1 | 28* | 3 | 23 | -14 | -2 | . | 33*
O=C(Nc1ccc(-c2nc3ccccc3[nH]2)cc1)c1c(F)c(F)c(F)c(F)c1F | -2 | 1 | -5 | -17 | -2 | -5 | .
CCOc1ccccc1N1CCN(C(=O)c2cc(-c3cc(OC)ccc3OC)nc3ccccc23)CC1 | 5 | . | . | -1 | . | 1 | .
Cc1ccn2c(=O)nc(SCC(=O)N3CCCCC3)nc2c1 | . | . | . | . | . | -22 | .
Cc1ccc(Cn2nnnc2CN2CCC(c3nc4ccc(Cl)cc4[nH]3)CC2)cc1 | 88* | 82* | 68* | 46 | 92* | 78* | 54*
CC1c2cc3c(cc2CCN1C(=O)c1ccc(Br)cc1)OCCCO3 (centres undefined) | 39* | . | . | 7 | . | 30 | 37*
O=C(COc1ccccc1)NCc1ccccc1 | -2 | -2 | 1 | -26 | -4 | -12 | .
SMILES | IEC-6 cytotox | BaF3 tox | APP transl inh | KLF5 inhibitor | Ba/F3 V617F tox | aSyn UTR inh | IEC-6 tox confirm
COC1CCCN(Cc2c(C(=O)N3CCN(C4CCCCC4)CC3)nc3ccccn23)C1 (centres undefined) | 0 | . | . | -26 | . | -3 | .
CCc1ccccc1NC(=S)NNC(=O)c1ccccc1Cl | -4 | 7 | -31 | -14 | -1 | -49 | .
Fc1ccc2[nH]c3c(NCc4ccccc4)ncnc3c2c1 | 33* | . | . | -8 | . | -19 | 30*
CC1(C)Cc2nc3sc4c(SCC(=O)O)ncnc4c3cc2CO1 | -3 | -1 | . | 27 | 0 | 47 | .
COc1ccc(-n2ncc(N(C)n3cccc3)c(Cl)c2=O)cc1 | -2 | 2 | -133 | -158 | 1 | . | .
Cc1cc(-c2ccc(C(C)C)c(S(=O)(=O)N3CCN(c4ccccc4)CC3)c2)on1 | 78* | . | . | 50 | . | ? | 53*
CCN(CC)c1ccc2nc3ccccc3[n+](CC)c2c1 | 34* | . | . | 20 | . | 59 | 33*
COCCCNC(=O)CCc1c(C)c2cc3c(C)coc3cc2oc1=O | 13 | . | . | -37 | . | 0 | .
